Compound activity deposited in PubChem by National Center for Advancing Translational Sciences (NCATS).
Hits are enriched below; roughly 10% of the tested compounds scored in any of these assays.
GPT2 inhibitor: Primary qHTS assay for inhibitors of Glutamate pyruvate transaminase 2 (GPT2); Recombinant GPT2, coupled pyruvate oxidase/HRP Amplex Red fluorescence; Potency, µM (doses to about 57.7 µM), usual class: inhibitors; AID 1671188, 2021; actives 0.25% (n = 100,000); further: nearly all actives have a fitted effect of over 60% in size
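GPT2 10ng/uL, a-KG 250uM, L-Ala 2mM, HEPES pH7.5 + 0.0001% Tween; 30 min RT. Then Amplex mix (PO/HRP/ThPP), 30 min RT dark, fluorescence. AOA 50uM used as positive control.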
Luciferase inh: Firefly luciferase inhibition profiling of diverse chemical library using quantitative high-throughput screening. Luciferin 4-monooxygenase (Photinus pyralis), P08659. purified P. pyralis luciferase, luminescence, biochemical. Potency, µM (doses to about 115 µM), actives largely listed as inhibitors. actives 2.5% (n = 76,000). AID 1347043, 2019; further: nearly all actives have a fitted effect of over 65% in size
Target sequence (P08659 whole entry, looked up): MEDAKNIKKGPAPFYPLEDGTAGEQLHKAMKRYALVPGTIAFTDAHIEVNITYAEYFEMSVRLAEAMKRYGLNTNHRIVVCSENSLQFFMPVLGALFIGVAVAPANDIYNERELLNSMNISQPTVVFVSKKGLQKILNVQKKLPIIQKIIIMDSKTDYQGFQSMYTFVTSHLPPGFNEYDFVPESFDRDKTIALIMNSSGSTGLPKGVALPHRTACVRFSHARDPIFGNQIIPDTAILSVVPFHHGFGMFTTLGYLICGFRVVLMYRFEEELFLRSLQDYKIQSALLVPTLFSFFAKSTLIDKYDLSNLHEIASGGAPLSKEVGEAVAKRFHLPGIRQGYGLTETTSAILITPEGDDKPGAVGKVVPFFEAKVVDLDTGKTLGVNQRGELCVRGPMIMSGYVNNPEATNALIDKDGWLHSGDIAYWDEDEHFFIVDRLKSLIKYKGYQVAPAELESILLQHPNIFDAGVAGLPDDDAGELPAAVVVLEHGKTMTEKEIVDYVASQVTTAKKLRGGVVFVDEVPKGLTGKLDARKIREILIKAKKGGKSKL
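Luminescence read by CCD imager after adding enzyme (10nM final) to wells holding compound, titrated in qHTS. Substrates 10uM each D-luciferin and ATP; buffer 50mM Tris acetate pH 7.5, 10mM Mg acetate, Tween-20, BSA.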
HEK293 tox: Cytotoxic Profiling in HEK 293 Cell Line of Diverse Libraries Using Quantitative High-Throughput Screening; HEK 293 viability, ATP luminescence (CellTiter-Glo), 48-72 h; Potency, µM (top dose mostly 115 µM), hits mostly inhibitors; actives 6.6% (n = 94,000); AID 1345083, 2018; further: nearly all actives have a fitted effect of over 60% in size
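Luminescence from cellular ATP, measured with CellTiter-Glo, indicates HEK 293 viability. Cells plated at 250 cells/well are treated with compound for 48 or 72 hr at 37 degree Celsius before reagent addition.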
3T3 cytotox: Cytotoxic Profiling in NIH 3T3 Cell Line of Diverse Libraries Using Quantitative High-Throughput Screening; NIH 3T3 viability, CellTiter-Glo ATP luminescence, 48-72 h; Potency, µM (titrated, usually from 96.7 µM), usual class: inhibitors; actives 4.3% (n = 94,000); AID 1345082, 2018; further: nearly all actives have a fitted effect of over 55% in size
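First NIH 3T3 cells are plated at 400 cells/well; next compound is pinned in; then plates incubate 48 or 72 hr at 37 °C; finally CellTiter-Glo is added and luminescence read after 10 min.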
NPR1 antag: Natriuretic polypeptide receptor (hNpr1) antagonism - Primary qHTS | Atrial natriuretic peptide receptor 1 (Homo sapiens), P16066 | HEK293 hNpr1 GloSensor cGMP, ANP-stimulated luminescence | Potency, µM (titrated, usually from 46.3 µM), most hits filed as inhibitors | actives 1.6% (n = 76,000); calls by dose curve; further: nearly all actives have a fitted effect of over 60% in size
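HEK293 cells stably expressing human Npr1 and cGMP GloSensor pGS-40F, loaded 2 h with 2% GloSensor reagent, given compound 30 min at room temperature. Luminescence read before and 20 min after 0.1 nM hNppA.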
A number is an active result; i = inactive; ? = inconclusive; nt = not tested or not shown. Unless noted, the call rests on the fitted dose curve; in most records, active means well fitted curve in the direction sought with a large enough effect; inconclusive means small, poorly fitted or top-dose-only effect, or another doubt; inactive means no such curve, though single readings can be large; an effect the other way counts as inactive or inconclusive.

SMILES	GPT2 inhibitor	Luciferase inh	HEK293 tox	3T3 cytotox	NPR1 antag
CCC(=O)N1Cc2ccccc2CC2(CCN(CCc3ccc(C)cc3)CC2)C1	i	nt	?	?	nt
Cc1cc(C)cc(-c2ccc(CN3CCCC(N[S+](=O)([O-])c4ccccc4)C3)cc2)c1 (centres undefined)	i	nt	45µM	?	nt
CC(C)(C)c1ccc(-c2cc(C[C@H]3CNCC[C@H]3CC(=O)N3CCOCC3)no2)cc1	i	i	25.1µM	?	i
O=C(c1coc(COc2ccc(F)cc2Cl)n1)N1CCCCO1	i	35µM	?	i	i
O=C(Nc1cnc(-c2ccc(Cl)cc2)nc1)c1cccc(F)c1	i	7.9µM	?	i	i
O=C(NC1CCCCC1)N1Cc2[nH]cnc2C[C@H]1c1nc(-c2ccc(Cl)cc2)no1	i	?	i	i	i
COc1ccc(-n2c(=O)c3c(n2Cc2ccccc2)CN(C(=O)COc2ccccc2)CC3)cc1	i	i	i	40µM	i
O=C(Nc1cccc(F)c1)N1Cc2[nH]cnc2C[C@H]1c1nc(-c2ccc(Cl)cc2)no1	i	39.8µM	79.4µM	?	i
O=[S+]([O-])(NC1CCCN(Cc2ccc(-c3cncnc3)cc2)C1)c1cccs1 (centres undefined)	i	nt	?	?	nt
Oc1cc(O)c2c(c1)O[C@H](c1ccc(O)c(O)c1)[C@H](O)C2	28µM	nt	nt	nt	nt
O=C(NCc1ccccc1)C1CCCN(c2ccnc3ccnn23)C1 (centres undefined)	i	nt	100µM	?	nt
Cc1ccc(-c2cc(N3CCCN(C(=O)c4ccccc4C)CC3)n[nH]2)cc1C	?	i	32µM	40µM	?
COc1cccc(C(=O)N2CCC(N3C(=O)c4c(c(C)nn4-c4ccccc4)C3C3CC3)C2)c1 (centres undefined)	nt	nt	35µM	?	nt
O=C(CCn1cnnn1)N1CCCC(CCc2cccc(C(F)(F)F)c2)C1 (centres undefined)	?	i	18µM	?	i
COc1ccc(Cl)cc1NC(=O)Cn1cccc1-c1nc(-c2ccccc2)no1	i	i	?	i	i
Cn1cc(CN2CCCC(CCc3cccc(C(F)(F)F)c3)C2)cn1 (centres undefined)	i	i	?	?	i
Cn1ncc2c(C(=O)N3CCCC3)cc(-c3ccccc3)nc21	i	nt	?	i	nt
Cc1cc(Cn2cc3c4c(cccc42)[C@H](CC(C)C)N[C@H](C(=O)NCc2ccc(C)o2)C3)no1	?	i	31.6µM	?	i
O=C(CN1C(=O)NC(c2ccc(Cl)cc2)C2=C1COC2=O)Nc1cc(F)ccc1F (centres undefined)	i	i	44.7µM	?	i
Cc1nn2c(c1-c1cccnc1N1CCOCC1)N(CCC(C)C)CCC2	i	i	40µM	?	i
O=C(NC1CCCN(c2cc(-c3ccccc3)[nH]n2)C1)c1ccc(Br)cc1 (centres undefined)	i	i	22µM	32µM	i
O=C(Cc1ccc(F)cc1)NC1CCN(c2ccc3nnc(C4CC4)n3n2)C1 (centres undefined)	nt	nt	i	i	nt
Cc1cccc(-c2noc([C@@H]3Cc4nc[nH]c4CN3C(=O)COCC(=O)O)n2)c1	i	56.2µM	i	i	i
CCOc1cccc(-c2noc(-c3ncn4c3COC(c3ccc(OC)cc3)C4)n2)c1 (centres undefined)	i	i	22µM	22µM	i
O=C(CCC1CCCC1)N1CCCC(c2nc(CCOCC3CCOCC3)no2)C1 (centres undefined)	i	i	?	?	?
SMILES	GPT2 inhibitor	Luciferase inh	HEK293 tox	3T3 cytotox	NPR1 antag
CN1CCc2c([nH]c3ccccc23)C12CCN(C(=O)C1CC1)CC2	i	i	?	i	i
C/C=C/CN1C[C@@H](NC(=O)c2cccc(N(C)C)c2)C[C@H]1C(=O)NCC	i	i	i	i	i
O=C(NC1CCCN(c2cc(-c3ccccc3)[nH]n2)C1)c1ccccc1Cl (centres undefined)	i	?	?	?	i
CCOc1ccc(CN2CCN(C/C=C/c3ccccc3OC)CC2CCO)cc1 (centres undefined)	i	i	20µM	?	i
CCOc1ccc(NC(=O)Cn2c(N3CCc4ccccc4C3)nc(C)cc2=O)cc1	i	i	40µM	32µM	i
COc1ccnc(-c2nnc3ccc(NCc4cnccn4)nn23)c1	i	nt	nt	nt	nt
O=C(c1ccc(-c2ccc(N3CCCCCC3)nc2)cc1)N1CCCC1	i	?	28.2µM	31.6µM	?
C=CCCOC(=O)N1C[C@@H](C(=O)OCC)[C@@H]2Oc3cc(OC)ccc3[C@@H]21	nt	nt	i	?	nt
O=C(NCc1ccc(Cl)cc1)c1cc2n(n1)CC(c1ccc3c(c1)OCO3)OC2 (centres undefined)	i	i	?	?	i
COc1ccc(-c2nnc([C@H]3CCN(S(C)(=O)=O)C3)o2)cc1	i	i	i	i	i
CC1(C)[C@H](Cc2cc(CCO)on2)C[C@@H]1NCc1ccncc1	i	i	?	?	i
c1ccc(-c2noc(CC3CCOC4(CCN(Cc5cccnc5)CC4)C3)n2)cc1 (centres undefined)	i	i	25µM	?	?
CN(C)c1cc(=O)c2ccnc(-c3ccccc3Oc3ccccc3)c2o1	i	i	?	?	i
COc1ncccc1-c1cnc2n[nH]c(-c3ccc4c(c3)OCO4)c2n1	i	i	44.7µM	44.7µM	i
O=C(O)COc1ccc(-c2nccc3c2C(=O)N(Cc2c[nH]c4ccccc24)CC(CNC(=O)c2cccc(Cl)c2)O3)cc1 (centres undefined)	i	i	i	32µM	i
CC(=O)c1ccc(NC(=O)N2Cc3[nH]cnc3C[C@H]2c2nc(-c3ccccc3)no2)cc1	i	i	i	i	i
COc1ccc(-c2cc(-c3cccnc3OC)cn3cncc23)cc1	i	i	?	35µM	i
CCN(C(=O)Cn1cccc1-c1nc(-c2ccc(OC)c(F)c2)no1)c1ccccc1	i	i	45µM	?	i
O=C(NCc1cccnc1)C1(CCO)CC12CCOCC2 (centres undefined)	i	28µM	i	i	i
COc1ccccc1C(=O)NC1CCN(c2ccc3nnc(C)n3n2)CC1	nt	nt	i	i	nt
CC(C)c1noc(C2Cc3ccccc3N2C(=O)Nc2ccc3c(c2)OCCO3)n1 (centres undefined)	i	16µM	?	?	i
Cc1nc(C#Cc2ccnc(Cl)c2)c(C)n1-c1ccc(OC(F)(F)F)cc1	i	nt	nt	nt	nt
Cn1nccc1C(=O)N1CC(c2ncc3c(-c4cccc(C(F)(F)F)c4)nccn23)C1	i	i	?	?	i
CSc1ccc(-c2ccc3c(c2)C(=O)N2CCN(C(=O)CCC(=O)O)C[C@@H]2C(=O)N3)cc1	i	?	i	i	i
